Screens from PubChem.
PINK1 modulator: A Quantitative High throughput Screen to Identify Chemical Modulators of PINK1 Expression; PINK1 immunofluorescence, high-content cytometry, 24 h; Potency, µM (doses to about 76.6 µM), without a hit: top-dose activation (PINK1 increase), hits mostly activators; actives 0.2% (n = 410,000); active = well fitted activation curve with a large enough effect; inconclusive = small, poorly fitted or top-dose-only effect; cell line not stated here; also: % of control where 0% means no effect; nearly all actives have a fitted effect of over 65% in size
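Compound titrations (5 concentrations, 24 h) on a stable cell line; DMSO and CCCP controls. Endpoint: fixed-cell PINK1 immunofluorescence with mitochondrial, cell and nuclear markers, scanned by microplate cytometer.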
ClpP mod: qHTS Assay for Activators of ClpP. ATP-dependent Clp protease proteolytic subunit (Bacillus subtilis (strain 168)), P80244. purified B. subtilis ClpP, FRET peptide cleavage, 20 min. Potency, µM (titrated, usually from 57.5 µM), without a hit: top-dose activity change, negative = active. actives 1.9% (n = 340,000). AID 651965, 2013; active = well fitted falling curve with a large enough effect; inconclusive = small, poorly fitted or top-dose-only effect; inactive = no such curve, though single readings can be large or run the other way; also: the source files actives as falling curves though it sought activators and does not explain the sign; nearly all actives have a fitted effect of over 65% in size
Target sequence (P80244 whole entry, looked up): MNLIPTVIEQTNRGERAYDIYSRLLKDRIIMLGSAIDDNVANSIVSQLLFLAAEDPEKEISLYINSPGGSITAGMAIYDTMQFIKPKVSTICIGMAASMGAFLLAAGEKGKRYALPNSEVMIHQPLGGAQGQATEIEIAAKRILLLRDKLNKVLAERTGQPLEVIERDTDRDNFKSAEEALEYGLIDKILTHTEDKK
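ClpP 10 microg/mL final, pH 8 Tris/KCl buffer with BSA, glycerol, Tween-20; compound pinned in; FRET-FV substrate; RT 20 min; Ex320/Em430; ΔFRET vs ADEP 5.8 microM, DMSO, no enzyme.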
RORgamma inh: qHTS for inhibitors of ROR gamma transcriptional activity; Potency, µM (series often up to 53.6 µM), for inactives: top-dose activity change, negative = inhibition, usual class: inhibitors; AID 2551, 2010; actives 5.4% (n = 310,000); Nuclear receptor ROR-gamma (Mus musculus), P51450; Drosophila S2 Gal4-RORgamma UAS-luciferase reporter, 20 h; also: % is scaled to controls: 0 for no effect and ±100 for the full control effect; nearly all actives have a fitted effect of over 60% in size
Target sequence (P51450 whole entry, looked up, the tested form may be a part): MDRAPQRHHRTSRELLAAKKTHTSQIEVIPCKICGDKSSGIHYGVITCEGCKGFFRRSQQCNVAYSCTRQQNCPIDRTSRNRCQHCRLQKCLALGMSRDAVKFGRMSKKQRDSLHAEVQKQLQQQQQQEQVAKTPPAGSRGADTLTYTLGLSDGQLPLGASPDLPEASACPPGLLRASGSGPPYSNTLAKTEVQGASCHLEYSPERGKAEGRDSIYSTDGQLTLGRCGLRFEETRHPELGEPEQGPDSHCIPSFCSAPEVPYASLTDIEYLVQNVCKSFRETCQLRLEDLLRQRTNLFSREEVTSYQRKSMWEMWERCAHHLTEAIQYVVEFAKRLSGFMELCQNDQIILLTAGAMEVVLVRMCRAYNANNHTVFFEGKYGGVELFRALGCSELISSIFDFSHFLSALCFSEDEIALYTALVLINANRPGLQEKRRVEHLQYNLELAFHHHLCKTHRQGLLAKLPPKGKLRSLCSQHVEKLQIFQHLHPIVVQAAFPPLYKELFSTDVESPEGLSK
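Luminescence from a UAS-regulated Photinus luciferase reporter in stably transfected Drosophila Schneider cells is measured; decreased signal marks ROR gamma inhibition. Fusion expression is induced by 700 uM copper sulfate for 20 hr.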
Epigenetic reg: Quantitative High-Throughput Screen for Regulators of Epigenetic Control | murine LDR cells, GFP reporter derepression, 30 h | Potency, µM (doses to about 53.9 µM), for the others: at the top dose GFP activation, actives largely listed as activators | actives 0.2% (n = 280,000); also: % of control where 0% means no effect; nearly all actives have a fitted effect of over 60% in size
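In this reporter-derepression format, murine cells bearing a silenced integrated CMV-GFP locus incubate with test compound (30 h, 37 C), then are washed and imaged; fluorescent objects of 20–120 um count as induced cells.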
Sfp PPTase inh: qHTS Assay for Inhibitors of Bacillus subtilis Sfp phosphopantetheinyl transferase (PPTase) | 4'-phosphopantetheinyl transferase ffp (Bacillus subtilis), Q9F4F7 | Potency, µM, without a hit: largest response in the series, negative = inhibition, hits mostly inhibitors | actives 3.5% (n = 310,000) | AID 1490, 2009 | Biochemical Sfp PPTase activity, qHTS;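 also: the enzyme is Sfp with the accession as filed and its product quenches rhodamine fluorescence; 0% = enzyme reaction without inhibitor and -100% = no enzyme wells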
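Reaction rates are the 30-min fluorescence difference (ex 525, em 598 nm) in wells containing 15 nM Sfp, 5 uM rhodamine-CoA and 12.5 uM BHQ-2-YbbR at pH 7.6 with 10 mM MgCl2.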
Gal4-VP16 FLuc: VP16 counterscreen qHTS for inhibitors of ROR gamma transcriptional activity; Potency, µM (titrated, usually from 53.6 µM), for inactives: at the top dose activity, negative = inhibition, most hits filed as inhibitors; Drosophila S2 Gal4-VP16 UAS-luciferase, luminescence, 20 h; actives 3.5% (n = 310,000);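 also: Gal4-VP16 expression switched on by copper sulfate through the metallothionein promoter; % is scaled to controls: 0 for no effect and ±100 for the full control effect; nearly all actives have a fitted effect of over 50% in size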
* = called active by the depositor; u = inconclusive; x = no result given; [ ] = remark or other dose. Most compounds without a hit are left out; they make up all but 8.1% or so of the library. Unless noted, calls follow the shape of the dose curve; as a rule, active = well fitted curve in the direction sought with a large enough effect; inconclusive = small, poorly fitted or top-dose-only effect, or another doubt; inactive = no such curve, though single readings can be large; an effect the other way counts as inactive or inconclusive. Potency is read from the fitted curve at half-maximal effect.

SMILES | PINK1 modulator | ClpP mod | RORgamma inh | Epigenetic reg | Sfp PPTase inh | Gal4-VP16 FLuc
Cc1ccc(CC(=O)O/N=C(\N)Cc2ccc([N+](=O)[O-])cc2)cc1 | 1.7% | x | 0.4% | 0.0% | 6.4% | u
COc1ccccc1NC(=O)CSc1nnc(NC(=O)NC2CCCCC2)s1 | 2.2% | -0.8% | x | 2.1% | x | x
CC(=O)N(c1ccc2oc(=O)sc2c1)S(=O)(=O)c1ccc(C(=O)O)cc1 | -0.5% | x | 4.5% | x | 56.2µM* | -1.2%
CCN(C(=O)c1ccco1)c1nc(-c2ccc(OC)cc2)cs1 | -0.6% | -3.8% | 52.3% | x | 89.1µM* | -6.1%
COc1cc(NC(=S)N2CCN(C)CC2)c(OC)cc1Cl | -0.5% | -0.2% | -3.9% | -0.1% | 28.2µM* | -9.8%
CNC(=S)NNC(=O)Cc1ccc(O)cc1 | 0.8% | u | -0.4% | -1.9% | -4.2% | 4.6%
O=C(CCC1N=C2c3ccccc3N=C(SCC(=O)Nc3ccccc3F)N2C1=O)NCc1ccco1 (stereo not drawn) | 0.8% | -15.7% | x | 0.0% | x | x
CCc1ccc(CNC(=O)CN2C(=O)c3cccnc3Oc3ccc(C)cc32)cc1 | 5.4% | 1.0% | x | -1.2% | x | x
COc1ccc(Sc2nc(-c3ccccn3)ncc2OC)cc1 | -2.1% | x | 2.24µM* | -0.3% | -8.3% | 8.91µM*
N#Cc1cc(N2CCOCC2)nc2ccccc12 | 1.8% | -5.8% | 12.7% | 1.1% | 14.6% | 3.6%
C[C@H](NC(=O)OC(C)(C)C)C(=O)c1ccco1 | x | -2.2% | x | x | x | x
Nc1c2c(nc3ccccc13)N(C1CCCCC1)CC2 | 2.4% | 14.1µM* | -45.8% | -4.8% | -56.2% | -1.4%
Cc1ccc(C(=O)N2CC(=O)Nc3ccc(F)cc3C2c2ccccc2)cc1 (stereo not drawn) | 0.6% | -1.5% | 21.5% | x | 5.2% | 10.1%
CCOC(=O)C1CCN(C(c2ccccc2OC)c2c(O)cc(C)n(CCOC)c2=O)CC1 (stereo not drawn) | 0.2% | -2.8% | x | -0.3% | x | x
COc1cc2nc(C#N)nc(N)c2cc1OC | 0.2% | -1.3% | x | x | x | x
O=C(CCCN1C(=O)/C(=C\c2cccs2)SC1=S)Nc1ccc(O)cc1C(=O)O | -2.0% | 1.4% | 5.62µM* | x | 7.0% | 5.62µM*
COc1cc(/C=C/c2cncc(/C=C/c3cc(OC)c(OC)c(OC)c3)c2)cc(OC)c1OC | -0.3% | -5.7% | x | x | x | x
ClCCl | x | x | 10.0% | x | x | 6.9%
S=C(NCc1ccccc1)Nc1ccc(Oc2ccccc2)cc1 | u | -1.7% | 12.6µM* | x | u | 14.1µM*
COc1ccccc1Nc1nc(N)nc(CN2CCc3ccccc3C2)n1 | -0.8% | -0.7% | 11.2µM* | 0.0% | 13.4% | u
CCOc1ccc(C(c2c(O)cc(C)n(Cc3ccco3)c2=O)N2CCN(c3ccccc3)CC2)cc1 (stereo not drawn) | -0.3% | 1.0% | x | -2.7% | x | x
O=c1[nH]c2cc3c(cc2cc1C(c1nnnn1CC1CCCO1)N1CCCC1)OCO3 (stereo not drawn) | 2.3%[38.3 µM] | 31.6µM* | -2.6% | -1.0% | -9.7% | 5.5%
CCN1CCN(c2ncc3c(n2)CCN(CC(C)C)C3)CC1 | 0.1% | -6.1% | x | -5.2% | x | x
COc1ccc(-c2ncccc2O)cc1 | 1.7% | 25.1µM* | u | -0.3% | 7.1% | 16.5%
Cc1nnc(SCc2cccc(Oc3ccccc3)c2)n1N | 1.1% | 3.16µM* | -7.5% | -3.2% | 6.6% | 26.0%
SMILES | PINK1 modulator | ClpP mod | RORgamma inh | Epigenetic reg | Sfp PPTase inh | Gal4-VP16 FLuc
Cc1cc(C)c(C#N)c(Cl)n1 | 1.3% | 0.4% | -15.9%[10 µM] | -1.1% | 5.6% | 1.1%
CC1CCC(C(=O)O)NC1c1ccc(C#CCN(C)C)cc1 (stereo not drawn) | x | x | -18.7%[10 µM] | 3.4%[10.1 µM] | 12.0% | 8.7%[10 µM]
O=C(CCCn1c(=S)[nH]c2ccsc2c1=O)Nc1ccc2c(c1)OCO2 | -0.7% | x | 12.6µM* | 1.3% | -12.5% | -18.6%
O=C(Sc1cccc2cccnc12)c1ccc(F)cc1 | x | x | 1.12µM* | -1.6% | u | 4.47µM*
CCOc1ccc(CCNC(=O)c2cnc3sc(N4CCOCC4)nn3c2=O)cc1 | 2.8% | u | x | 0.0% | x | x
Cc1ccc2nc(SCC(=O)O)nc(C)c2c1 | -0.7%[38.3 µM] | -12.8% | -9.6% | -1.0% | -5.6% | 5.5%
CCOc1cccc2sc(NC(=O)c3ccc(S(=O)(=O)N4CCCCC4)cc3)nc12 | -2.7% | u | x | 2.3% | x | x
NS(=O)(=O)c1ccc(CCNC(=O)C(=O)NCC2OCCN2S(=O)(=O)c2ccc(Cl)cc2)cc1 (stereo not drawn) | 2.5% | 1.6% | 30.3% | x | 6.8% | 15.8µM*
O=C(N/N=C/c1ccc2c(c1)OCO2)c1ccc2c(c1)OCO2 | 5.1% | 3.4% | -32.6% | x | 5.4% | 11.3%
COc1ccccc1Oc1coc2c(CN3CCN(C)CC3)c(O)ccc2c1=O | 10.1%[38.3 µM] | 25.1µM* | 10.8% | -14.3% | 6.2% | 4.0%
CCCCn1c(=O)[nH]c2nc3cc(N)ccc3nc2c1=O | -0.6% | -2.9% | 36.1% | 0.2% | 56.2µM* | 0.7%
CCOCC(=O)O | x | x | -8.8% | x | x | -2.5%
Cc1ccc(NC(=O)c2c(C)nc3sc(C(=O)Nc4ccc(F)cc4)c(N)c3c2-c2ccc(C)o2)c(C)c1 | 0.0% | 1.2% | x | 22.4µM* | x | x
CCC1CN(CCNC(=O)c2cccc3nccnc23)Cc2cc(OC)ccc2O1 (stereo not drawn) | -0.7% | x | x | x | x | x
CN1CCN(c2cc(N3CCN(C(=O)c4ccco4)CC3)c3c4c(onc24)-c2ccccc2C3=O)CC1 | 1.3% | 0.5% | -44.8% | x | 15.8µM* | u
O=C1NC(=O)/C(=C/c2ccc(-c3cccc([N+](=O)[O-])c3)o2)S1 | 0.0% | -1.1% | -1.3% | x | 89.1µM* | -4.1%
COc1ccc(-n2nnnc2Sc2ccc(S(=O)(=O)N3CCOCC3)cn2)cc1 | 0.2% | -5.8% | u | 1.2% | 44.7µM* | 0.8%
Cc1cccc(CN2C(=O)NC(c3ccccc3)(c3ccccc3)C2=O)c1 | 15.5% | -3.5% | u | x | 13.3% | 3.9%
COC(=O)COc1ccc2c(c1)O/C(=C\c1ccco1)C2=O | 0.2% | -0.5% | -12.0% | x | 56.2µM* | 18.1%
O=C1C(Cl)=C(NCC2CCCO2)C(=O)N1c1ccccc1 (stereo not drawn) | -1.9% | -0.1% | 23.7% | 0.0% | -8.6% | 12.9%
Cc1ccc(S(=O)(=O)c2nc(C(C)(C)C)oc2N2CCOCC2)cc1 | 4.8%[38.3 µM] | 0.8% | u | -0.9% | 28.2µM* | u
